Several values for one entry are separate records, joined by “and”; a condition that tells them apart may be missing. Identical values can stand only once. In all, about 5,500 compounds went through this assay and about 2,000 (36%) were called active. Another 18% or so got no clear call; they are omitted. Cut-off read from the data, not from the text of the source: active = normalized growth mostly below about 0.91 (no sharp cut-off); inconclusive = no clear call, values can overlap the other calls; inactive = mostly above about 0.92. Some of the results follow.
Assay: chemical genetic growth profiling, strain panel (AID 1159580);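 note: tested at 20 µM; growth read once vehicle control cultures reached saturation at 30 °C; 1 = growth at the plate median or of vehicle wells; lower values mean less growth of the strain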
Settings: S. cerevisiae deletion strains, growth OD

Measured: normalized growth

CCOC(=O)CCCCCCCCCCCCC1C=CCC1 (centres undefined)
inactive: locus YAL021C, strain ccr4, stronger effect = lower value 1.01 | locus YAL026C, strain drs2, stronger effect = lower value 1 | locus YAL030W, strain snc1, stronger effect = lower value 0.982 | locus YBL061C, strain skt5, stronger effect = lower value 0.977 | locus YBR009C, strain hhf1, stronger effect = lower value 0.922 | locus YBR023C, strain chs3, stronger effect = lower value 0.979 | locus YBR171W, strain sec66, stronger effect = lower value 0.973 | locus YBR231C, strain swc5, stronger effect = lower value 0.978 | locus YBR279W, strain paf1, stronger effect = lower value 0.981 | locus YCL011C, strain gbp2, stronger effect = lower value 0.967 | locus YCL016C, strain dcc1, stronger effect = lower value 0.981 | locus YCL061C, strain MRC1, stronger effect = lower value 0.983 | locus YCL069W, strain vba3, stronger effect = lower value 0.981 | locus YCR088W, strain abp1, stronger effect = lower value 0.983 | locus YDL005C, strain med2, stronger effect = lower value 0.974 | locus YDL040C, strain nat1, stronger effect = lower value 0.974 | locus YDR001C, strain nth1, stronger effect = lower value 0.994 | locus YDR069C, strain doa4, stronger effect = lower value 0.958 | locus YDR137W, strain rgp1, stronger effect = lower value 0.979 | locus YDR159W, strain sac3, stronger effect = lower value 0.978 | locus YDR195W, strain ref2 1.06 | locus YDR297W, strain sur2, stronger effect = lower value 0.984 | locus YDR334W, strain swr1, stronger effect = lower value 0.976 | locus YDR335W, strain msn5, stronger effect = lower value 1 | locus YEL003W, strain gim4, stronger effect = lower value 0.969 | locus YEL037C, strain rad23, stronger effect = lower value 0.989 | locus YEL061C, strain CIN8 (second series), stronger effect = lower value 0.978 | locus YER015W, strain faa2, stronger effect = lower value 0.982 | locus YER016W, strain bim1, stronger effect = lower value 0.978 | locus YER111C, strain swi4, stronger effect = lower value 0.958 | locus YFR010W, strain ubp6, stronger effect = lower value 0.969 | locus YGL167C, strain pmr1, stronger effect = lower value 0.972 | locus YGL173C, strain kem1, stronger effect = lower value 0.96 | locus YGL227W, strain vid30, stronger effect = lower value 0.962 | locus YGL240W, strain doc1, stronger effect = lower value 0.972 | locus YGL253W, strain hxk2, stronger effect = lower value 0.998 | locus YHR027C, strain rpn1, stronger effect = lower value 0.984 | locus YHR079C, strain IRE1, stronger effect = lower value 0.983 | locus YHR142W, strain chs7, stronger effect = lower value 0.975 | locus YJL092W, strain hpr5, stronger effect = lower value 0.994 | locus YJL095W, strain BCK1 (second series), stronger effect = lower value 0.969 | locus YJL115W, strain asf1, stronger effect = lower value 0.99 | locus YJL129C, strain trk1, stronger effect = lower value 0.91 | locus YJL154C, strain vps35, stronger effect = lower value 0.997 | locus YJL164C, strain tpk1, stronger effect = lower value 0.952 | locus YJL166W, strain qcr8, stronger effect = lower value 0.942 | locus YJL187C, strain SWE1, stronger effect = lower value 0.98
0.0599 (active) and 0.989 (inactive): locus YJL095W, strain BCK1, stronger effect = lower value
active: locus YAL013W, strain DEP1, stronger effect = lower value 0.054 | locus YBR021W, strain FUR4, stronger effect = lower value 0.0914 | locus YBR229C, strain ROT2, stronger effect = lower value 0.0494 | locus YCL029C, strain bik1, stronger effect = lower value 0.067 | locus YDL035C, strain GPR1, stronger effect = lower value 0.0527 | locus YDL074C, strain BRE1, stronger effect = lower value 0.0833 | locus YDL101C, strain DUN1, stronger effect = lower value 0.0581 | locus YDL134C, strain PPH21, stronger effect = lower value 0.0502 | locus YDL185W, strain tfp1, stronger effect = lower value 0.499 | locus YDL192W, strain arf1, stronger effect = lower value 0.0606 | locus YDR101C, strain arx1, stronger effect = lower value 0.0619 | locus YDR162C, strain NBP2, stronger effect = lower value 0.0522 | locus YDR318W, strain mcm21, stronger effect = lower value 0.0614 | locus YDR388W, stronger effect = lower value 0.0583 | locus YDR392W, strain spt3, stronger effect = lower value 0.497 | locus YDR502C, strain sam2, stronger effect = lower value 0.0641 | locus YEL061C, strain CIN8, stronger effect = lower value 0.054 | locus YER110C, stronger effect = lower value 0.0827 | locus YER155C, strain BEM2 (second series), stronger effect = lower value 0.594 | locus YER155C, strain BEM2, stronger effect = lower value 0.0734 | locus YER167W, strain BCK2, stronger effect = lower value 0.0529 | locus YGL078C, strain dbp3, stronger effect = lower value 0.688 | locus YGL086W, strain mad1, stronger effect = lower value 0.0537 | locus YGL248W, strain PDE1, stronger effect = lower value 0.0488 | locus YGR078C, strain PAC10, stronger effect = lower value 0.053 | locus YGR135W, strain pre9, stronger effect = lower value 0.06 | locus YGR252W, strain gcn5, stronger effect = lower value 0.11 | locus YHR013C, strain ard1, stronger effect = lower value 0.815 | locus YHR079C, strain IRE1 (second series), stronger effect = lower value 0.0604 | locus YHR094C, strain hxt1, stronger effect = lower value 0.0651 | locus YHR129C, strain ARP1, stronger effect = lower value 0.0559 | locus YHR200W, strain rpn10, stronger effect = lower value 0.0588 | locus YIL066C, strain RNR3, stronger effect = lower value 0.0493 | locus YIL073C, strain SPO22, stronger effect = lower value 0.148 | locus YIL125W, strain kgd1, stronger effect = lower value 0.773 | locus YIR030C, strain dcg1, stronger effect = lower value 0.0637 | locus YJL134W, strain LCB3, stronger effect = lower value 0.0504 | locus YJL168C, strain set2, stronger effect = lower value 0.0586 | locus YJL187C, strain SWE1 (second series), stronger effect = lower value 0.0498 | locus YJR043C, strain POL32, stronger effect = lower value 0.0731
0.0494 (active) and 0.992 (inactive): locus YHR030C, strain SLT2, stronger effect = lower value

Reference: PubChem BioAssay AID1159580 (chemical genetic matrix, 2015)
